Screening results deposited in PubChem by National Center for Advancing Translational Sciences (NCATS).
ATXN viability: viability counter-screen for ATXN expression inhibitors; S2 cells (HEK-293 line with an ATXN2-luciferase reporter) viability, CellTiter-Fluor protease fluorescence, 24 h; Potency, µM (doses to about 56.7 µM), usual class: cytotoxic; actives 0.49% (n = 400,000); note: nearly all actives have a fitted effect of over 40% in size
TGFb inhibitor: inhibitors of TGF-b signaling; HepG2 CAGA-GFP TGF-b/SMAD3 reporter, GFP fluorescence, 18 h; TGF-beta stimulated, 500 pg/mL final; Potency, µM (highest dose often 46.1 µM), actives largely listed as inhibitors; actives 1.2% (n = 410,000); note: nearly all actives have a fitted effect of over 65% in size
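HEPG2 CAGA-GFP reporter cells (1000/well, DMEM with 1% FBS) received compounds, then recombinant TGF-beta at 500 pg/mL final for 18 hours at 37 degrees C. Per-cell GFP summed per well was normalised to unstimulated and stimulated DMSO controls before curve fitting.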
ATXN2 expr inh: reduces ATXN2 reporter expression in HEK-293 cells; HEK-293 ATXN2-luciferase reporter, luminescence, 24 h; Potency, µM (top dose mostly 57 µM), most hits filed as inhibitors; actives 0.72% (n = 360,000); AID 1745845; note: nearly all actives have a fitted effect of over 55% in size
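ATXN2-luciferase reporter cells (luciferase flanked by upstream and downstream ATXN2 gene portions) were treated 24 h at 37 °C with compounds at up to 57 uM. SteadyGlo luminescence gave expression; GF-AFC fluorescence gave viability.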
Gal4-VP16 FLuc: Gal4-VP16 reporter inhibition counter-screen | Drosophila S2 Gal4-VP16 UAS-luciferase, luminescence, 20 h | Potency, µM (top dose mostly 53.6 µM), most hits filed as inhibitors | actives 3.5% (n = 310,000);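 note: Gal4-VP16 expression switched on by copper sulfate through the metallothionein promoter; nearly all actives have a fitted effect of over 50% in size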
RORg inh: blocks mouse ROR gamma transcriptional activity | Potency, µM (series often up to 53.6 µM), usual class: inhibitors | actives 5.4% (n = 310,000) | Drosophila S2 Gal4-RORgamma UAS-luciferase reporter, 20 h; note: nearly all actives have a fitted effect of over 60% in size
Target sequence (P51450 whole entry, looked up, the tested form may be a part): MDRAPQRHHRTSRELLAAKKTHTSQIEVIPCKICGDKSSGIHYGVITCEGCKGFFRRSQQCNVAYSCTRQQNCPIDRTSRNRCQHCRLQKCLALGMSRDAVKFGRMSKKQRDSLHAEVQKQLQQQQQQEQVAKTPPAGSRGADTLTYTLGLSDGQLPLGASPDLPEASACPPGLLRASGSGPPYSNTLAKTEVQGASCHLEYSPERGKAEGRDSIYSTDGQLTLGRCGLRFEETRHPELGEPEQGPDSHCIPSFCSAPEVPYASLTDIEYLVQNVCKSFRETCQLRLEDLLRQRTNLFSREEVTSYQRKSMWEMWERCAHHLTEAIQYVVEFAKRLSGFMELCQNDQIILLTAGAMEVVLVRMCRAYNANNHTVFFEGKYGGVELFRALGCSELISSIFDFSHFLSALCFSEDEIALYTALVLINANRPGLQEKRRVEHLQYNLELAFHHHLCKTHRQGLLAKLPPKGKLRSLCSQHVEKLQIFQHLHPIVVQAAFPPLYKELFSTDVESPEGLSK
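Luciferase reporter read in Schneider cells carrying Gal4-RORγ (mouse) and UAS-Photinus luciferase; cells given compound 1 h before 700 uM copper sulfate induction, then incubated 20 h at ambient temperature.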
HepG2 tox-1: HepG2 cytotoxicity, counter-screen for TGF-b inhibitors; HepG2 CAGA-GFP viability, ATP luminescence, 18 h; Potency, µM (highest dose often 46.1 µM), actives largely listed as cytotoxic; actives 0.76% (n = 410,000)
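CellTiter-Glo luminescence gave cytotoxicity after 18 hours at 37 degrees C. The cells were HepG2 CAGA-GFP in 1% FBS DMEM, stimulated with 500 pg/mL TGF-beta after compound addition. %Activity was normalised to no-cell wells (complete cell-killing) and DMSO (no toxicity), and curves were fitted and classified.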
TGFb CAGA inh: TGF-b pathway inhibition, cherry-pick retest. shares compounds with TGFb inhibitor. HepG2 CAGA-GFP TGF-b reporter, GFP fluorescence, 18 h; cells stimulated with TGF-beta, 500 pg/mL. Potency, µM (titrated, usually from 46.1 µM), actives largely listed as inhibitors. actives 63% (n = 1,600). AID 720534; note: nearly all actives have a fitted effect of over 65% in size
HepG2 tox-2: counter-screen for TGF-b inhibitors: cytotoxicity in HepG2 cells | shares compounds with TGFb inhibitor | HepG2 CAGA-GFP viability, ATP luminescence, 18 h; cells stimulated with TGF-beta, 500 pg/mL | Potency, µM (doses to about 46.1 µM), usual class: inhibitors | actives 27% (n = 1,600) | AID 720535; note: nearly all actives have a fitted effect of over 70% in size
TGFb CCL64 inh: TGF-b inhibition, CCL64 orthogonal assay; shares compounds with TGFb inhibitor; Potency, µM (titrated, usually from 46.1 µM), most hits filed as inhibitors; actives 41% (n = 1,600); CCL64 CAGA-GFP reporter, TGF-b stimulated, GFP fluorescence, 18 h; note: nearly all actives have a fitted effect of over 65% in size
COP TGFb inh: blocks TGF-b signaling in HepG2 COP reporter. shares compounds with TGFb inhibitor. HepG2 COP-GFP TGF-b reporter, GFP fluorescence, 18 h; cells stimulated by added recombinant TGF-beta. Potency, µM (top dose mostly 46.1 µM), most hits filed as inhibitors. actives 3% (n = 1,600); note: nearly all actives have a fitted effect of over 70% in size
A number is an active result; - = inactive; ? = inconclusive; . = no result shown; [ ] = remark or other dose. A selection: hits, their analogues and other compounds. The true share with any hit is near 6.1%. Calls come from the whole dose curve; as a rule, active = well fitted curve in the direction sought with a large enough effect; inconclusive = small, poorly fitted or top-dose-only effect, or another doubt; inactive = no such curve, though single readings can be large; an effect the other way counts as inactive or inconclusive.

SMILES | ATXN viability | TGFb inhibitor | ATXN2 expr inh | Gal4-VP16 FLuc | RORg inh | HepG2 tox-1 | TGFb CAGA inh | HepG2 tox-2 | TGFb CCL64 inh | COP TGFb inh
O=C(c1cscn1)N1CCOc2ccc(CN3CCC(Oc4cccnc4)CC3)cc2C1 | - | . | . | . | . | . | . | . | . | .
O[C@H]1CN(CC2CCCCC2)[C@@H](c2ccc(Cl)cc2)C[C@@H]1n1cc(C2CC2)nn1 | . | 10µM | ? | . | . | 11µM | 23µM | 16µM | 23µM | -
Cc1ccc(NCCCn2cnc3c(OCc4ccccc4)ncnc32)cc1C | ? | 17.8µM | ? | . | . | - | 6.51µM | ? | ? | -
CC(C)=CCNc1ncnc2c1c(C#N)cn2C1OC(CO)C(O)C1O (stereo not given) | ? | 4µM | - | . | . | - | 0.73µM | ? | - | -
Cc1nc(N=C(N)N)nc2ccccc12 | - | 12.6µM | ? | - | - | - | 16.4µM | ? | - | -
COc1ccc(-c2ccc(C(=O)Nc3cccc(NS(C)(=O)=O)c3)c3occc23)c(C)c1 | ? | 16µM | ? | . | . | - | 10µM | ? | 23µM | -
CCOc1ccccc1N(C)C(=O)c1cc(S(=O)(=O)NCCc2ccc(Cl)cc2)ccc1F | ? | ? | ? | . | . | - | . | . | . | .
COc1cc([N+](=O)[O-])cc(/C=N/NC(=O)Cn2cncn2)c1O | - | - | . | - | ? | - | . | . | . | .
CN1CCc2c(sc(NC(=O)c3ccc([N+](=O)[O-])o3)c2C(N)=O)C1 | ? | 1.78µM | ? | ? | - | - | 0.581µM | 2.31µM | ? | -
Cc1ccc(C(C)C)cc1NC(=O)Nc1ccc([N+](=O)[O-])cc1 | ? | 7.94µM | . | 12.6µM | 35.5µM | - | ? | ? | 18.4µM | -
O=S(=O)(Nc1cccc2ncccc12)c1cccs1 | ? | 6.31µM | 3.16µM | -[0.365 µM] | 2.24µM | - | 14.6µM | ? | 6.51µM | -
C[N+]1(CC(=O)c2ccc(Cl)cc2)CCOCC1 | . | - | . | . | . | - | . | . | . | .
Cc1cccn2c3c(c(=O)nc12)C(c1ccc(F)cc1)CC(=O)N3 (stereo not given) | - | - | - | . | . | - | . | . | . | .
CCOC(=O)c1sc(NC(=O)c2cccnc2)c(C#N)c1C | - | - | - | - | - | - | . | . | . | .
Cc1noc2ncnc(Oc3cc(Cl)ccc3Cl)c12 | ? | ? | -[11.3 µM] | - | - | - | 18µM | ? | ? | -
Cc1nc2ccc(S(=O)(=O)NCC(=O)Nc3cccc(F)c3)cc2s1 | - | ? | . | - | - | - | - | - | - | -
CC(=O)Nc1ccccc1OCc1cc(=O)n2c(C)csc2n1 | - | - | - | . | . | - | . | . | . | .
CCNC(=O)NCCCOc1cccc(CN2CCCCC2)c1 | - | . | - | . | . | . | . | . | . | .
O=C(CNc1cccc2ccccc12)N/N=C/C(Br)=C/c1ccccc1 | - | - | - | - | - | - | . | . | . | .
CC(O)(COc1ccccc1)c1ccc2c(c1)CN(Cc1ccccn1)CCO2 (stereo not given) | - | . | . | . | . | . | . | . | . | .
CCOC(=O)CCN1C(=O)[C@H]2[C@H]3[C@H](O)[C@H](O)C/C(=N/OCc4ccccc4)[C@H]3CC[C@@H]2C1=O | . | . | . | -[10 µM] | -[10 µM] | . | . | . | . | .
COc1ccc(CCOC(=O)c2ccc(NC(=O)CC#N)cc2)cc1 | - | - | - | - | - | - | . | . | . | .
O=S(=O)(c1ccc(NC(=S)NN=Cc2ccccc2O)cc1)N1CCCCC1 | - | 13µM | - | . | . | - | 16µM | ? | ? | -
CN(CCc1ccccc1)C(=O)c1cccc(NC(=O)Cc2cccc([N+](=O)[O-])c2)c1 | ? | 7.08µM | - | . | . | - | ? | - | - | -
OC[C@@H]1[C@@H](c2ccc(Cl)cc2)C(c2ccccc2)=NN1c1ccccc1 | . | ? | ? | - | ? | - | . | . | . | .
SMILES | ATXN viability | TGFb inhibitor | ATXN2 expr inh | Gal4-VP16 FLuc | RORg inh | HepG2 tox-1 | TGFb CAGA inh | HepG2 tox-2 | TGFb CCL64 inh | COP TGFb inh
Cc1ccc(Oc2coc3cc(OC(=O)c4cccs4)ccc3c2=O)cc1 | - | - | - | - | - | - | . | . | . | .
COc1cc(C(=O)O/N=C(\N)c2ccccn2)cc(OC)c1OC | - | - | . | - | - | - | . | . | . | .
Cc1ccc(NC(=O)CN2CC(C)SC2=NC2CCCCC2)cc1 (stereo not given) | ? | ? | - | - | - | - | ? | - | - | -
O=C(NOCC(O)CO)c1cc(Br)c(F)c(F)c1Nc1ccc(I)cc1F (stereo not given) | . | . | - | . | . | . | . | . | . | .
Cc1ccc2c(CC(=O)Nc3cccc(Cl)c3C)coc2c1 | - | - | - | . | . | - | . | . | . | .
CNc1ccc(/C=C/c2ccccc2)cc1 | . | - | . | . | . | - | . | . | . | .
CC1(Cc2cccc(C(F)(F)F)c2)C(=O)Nc2ccc(-c3ccc(F)c(Cl)c3)cc21 (stereo not given) | . | 10µM | ? | . | . | 10µM | ? | 18µM | ? | -
Oc1ccc(C[C@H]2CNC(=S)N2CC2CCCN2C[C@H](Cc2ccc(O)cc2)N2C[C@H](Cc3ccccc3)N(CC3CCCCC3)C2=S)cc1 (stereo not given in full) | ? | 7.94µM | ? | . | . | - | 6.51µM | ? | ? | -
Cc1c(C(=O)Nc2ccccc2)cnn1-c1ccccc1 | - | - | - | . | . | - | . | . | . | .
COc1cc(CN2CCCC(n3cc(C(=O)N4CCCCC4)nn3)C2)cc(OC)c1OC (stereo not given) | - | . | . | . | . | . | . | . | . | .
